Measured values published in PubChem BioAssay (EPA / NIEHS).
Where “and” joins values, the source holds several entries; their conditions need not be identical. Identical values can stand only once. Inconclusive results are not listed. Calls of active or inactive are those of the source. The calls were made as follows: active = hit-call score of the fitted dose curve at least 0.9, where 1 is the maximum; inconclusive = response in the unintended direction; inactive = score below 0.9.

test system: not listed separately; assay: ACEA_AR_agonist_AUC_viability: ACEA Biosciences xCELLigence Real-Time Cell Analysis on Androgen Receptor Agonism for Viability (AID 2283775);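 as to AC50: viability read 80 hours after compound addition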
How it was run: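 Viability endpoint from xCELLigence impedance in 22Rv1 prostate cells at 80 h. Eight-point series, 100 uM maximum final.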

SMILES	outcome	AC50
CC(=O)Nc1ccc(O)cc1	inactive	
NCc1cccc(CN)c1	inactive	
CCCCc1ccc2ccccc2c1S(=O)(=O)O		3.3 µM (active)

test system: not listed separately; assay: ACEA_AR_antagonist_AUC_viability: ACEA Biosciences xCELLigence Real-Time Cell Analysis on Androgen Receptor Antagonism for Viability (AID 2283776);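 also: 22Rv1 human prostate cancer cells growing on impedance electrode plates; area under impedance growth curve at 80 h after dosing as viability; hits lower the growth signal relative to DMSO meaning cytotoxicity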
How it was run: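 Impedance read-out (RT-CES): area under growth curve at 80 h post-dose, loss of signal scored vs DMSO baseline. 22Rv1 cells; 8-pt 1:4 series, top 100 uM final, ≤0.5% DMSO; biological duplicate.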

SMILES	outcome	AC50
CC(=O)Nc1ccc(O)cc1	inactive	
CCCCCCCCCC=CCC1CC(=O)OC1=O (configuration not stated)	inactive	
O=C(O)c1cccc(C(=O)O)n1	inactive	
O=C(c1ccccc1)c1ccccc1	inactive	
CCCCc1ccc2ccccc2c1S(=O)(=O)O	inactive	
N=C(N)c1ccc(OCCCCCOc2ccc(C(=N)N)cc2)cc1		17.3 µM (active)

test system: not listed separately; assay: ACEA_ER_AUC_viability: ACEA Biosciences xCELLigence Real-Time Cell Analysis on Estrogen Receptor Agonism for Viability (AID 2283782);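 also: hit means loss of impedance signal meaning reduced cell growth or viability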
How it was run: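 Continuous-exposure impedance cell analysis uses T-47D cells in charcoal-stripped serum, eight 1:4 dilutions topping at 100 uM final, biological duplicate. Area under the growth curve at 80 h is fitted against DMSO baseline.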

SMILES	outcome	AC50
CC1CNCC(C)O1 (configuration not stated)	inactive	
Clc1ccc2c(Cl)ccnc2c1	inactive	
CCCCC(CC)C(=O)OCCOCCOCCOCCOC(=O)C(CC)CCCC (configuration not stated)	inactive	
CCO[Si](C)(C)OCC	inactive	
COC(O)c1ccccc1 (configuration not stated)	inactive	
CN(C)c1ccc(C(=C2C=CC(=[N+](C)C)C=C2)c2ccccc2)cc1		3.16 µM (active) and 3.1 µM (active)
C/C=C/C(=O)C1=C(C)CCCC1(C)C	inactive	
C=CC(=O)OCCN(CC)CC	inactive	
CCCCCCCCC1CCC(=O)O1 (configuration not stated)		67.5 µM (active)
CCC(=O)O	inactive	
CCCCCCCCCC=CCC1CC(=O)OC1=O (configuration not stated)	inactive	
O=C(O)CCC(F)(F)C(F)(F)C(F)(F)C(F)(F)C(F)(F)F	inactive	
O=C1c2ccc(O)c(O)c2C(=O)c2c(O)ccc(O)c21		6.67 µM (active)
C=COC(=O)C(C)(C)CCCCCC		19.6 µM (active)
O=C(O)c1cccc(C(=O)O)n1	inactive	
NCc1cccc(CN)c1	inactive	
CCCCCCCCC(C)=O		9.92 µM (active)
c1cc[nH]c1		50 µM (active)
COc1ccc(C#N)cc1		50 µM (active)
Cc1cncc(C)c1		12.1 µM (active)
Oc1cccc2c(O)cccc12		20.2 µM (active)
CNNCc1ccc(C(=O)NC(C)C)cc1	inactive	
O=C(CC(=O)C(F)(F)C(F)(F)C(F)(F)F)c1cccs1		113 µM (active)
CCCCCCCCCCCC[N+](C)(C)Cc1ccccc1		3.05 µM (active) and 5.69 µM (active)
C=CC(=O)OCCC(F)(F)C(F)(F)C(F)(F)C(F)(F)C(F)(F)C(F)(F)C(F)(F)C(F)(F)F	inactive	
CC1=NN(c2ccccc2)C(=O)C1	inactive	
CCCCc1ccc2ccccc2c1S(=O)(=O)O	inactive	
N=C(N)c1ccc(OCCCCCOc2ccc(C(=N)N)cc2)cc1		63.5 µM (active)
CCC(C)c1nccnc1OC (configuration not stated)	inactive	

biological target: AR (gene 367) (UniProt P10275); assay: ACEA_AR_antagonist_80hr: ACEA Biosciences xCELLigence Real-Time Cell Analysis on Androgen Receptor Antagonism for Proliferation (AID 2283787);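 also: 22Rv1 human prostate cancer cells with growth followed by electrical impedance; hits lower the impedance growth signal relative to DMSO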
How it was run: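 Using 22Rv1 cells held in assay medium, we dosed compounds (100 uM maximum final, 1:4 serial, eight points, 0.5% DMSO at top) and recorded cell-electrode impedance; the 80 hr timepoint was analyzed against DMSO.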

Sequence of AR (gene 367) (P10275 whole entry, looked up): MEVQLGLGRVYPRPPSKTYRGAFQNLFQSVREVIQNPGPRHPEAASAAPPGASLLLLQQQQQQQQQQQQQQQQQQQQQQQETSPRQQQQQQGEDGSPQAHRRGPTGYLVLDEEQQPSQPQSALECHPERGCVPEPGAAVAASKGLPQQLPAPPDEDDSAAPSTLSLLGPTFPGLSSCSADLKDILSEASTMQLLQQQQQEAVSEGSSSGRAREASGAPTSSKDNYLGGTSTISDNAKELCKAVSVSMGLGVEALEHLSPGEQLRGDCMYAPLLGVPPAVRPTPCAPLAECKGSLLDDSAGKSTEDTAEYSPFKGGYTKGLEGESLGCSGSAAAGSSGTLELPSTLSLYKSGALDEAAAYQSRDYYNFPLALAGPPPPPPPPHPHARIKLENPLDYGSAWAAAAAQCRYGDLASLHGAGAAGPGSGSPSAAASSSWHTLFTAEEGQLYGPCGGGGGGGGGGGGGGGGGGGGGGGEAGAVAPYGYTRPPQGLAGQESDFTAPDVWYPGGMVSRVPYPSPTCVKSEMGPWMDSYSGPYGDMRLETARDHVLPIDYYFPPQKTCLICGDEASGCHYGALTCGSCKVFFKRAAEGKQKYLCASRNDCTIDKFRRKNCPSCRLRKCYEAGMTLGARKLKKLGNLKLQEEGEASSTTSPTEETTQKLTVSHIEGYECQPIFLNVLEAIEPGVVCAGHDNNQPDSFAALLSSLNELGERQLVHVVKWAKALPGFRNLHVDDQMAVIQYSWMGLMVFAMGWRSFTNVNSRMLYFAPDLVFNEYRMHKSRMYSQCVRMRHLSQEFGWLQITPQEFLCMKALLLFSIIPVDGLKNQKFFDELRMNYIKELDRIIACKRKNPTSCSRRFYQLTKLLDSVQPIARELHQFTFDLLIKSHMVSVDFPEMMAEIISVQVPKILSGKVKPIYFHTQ

SMILES	outcome
CC(=O)Nc1ccc(O)cc1	inactive
CCCCCCCCCC=CCC1CC(=O)OC1=O (configuration not stated)	inactive
O=C(c1ccccc1)c1ccccc1	inactive
CCCCc1ccc2ccccc2c1S(=O)(=O)O	inactive
